Experimental data taken from ChEMBL document CHEMBL4513141, “CO-ADD screening of NIH (USA) - Clinical Collection” (2021).
Potency and affinity values are given separately.

Legend:
Klebsiella pneumoniae = conditions: Concentration 20 uM; ASSAY_TEST Inhibition of Bacterial Growth; detection method Absorption (OD600); MEDIA CAMHB; plate type 384well; NBS; CORNING #3640; time 18 hr
Candida albicans = conditions: 20 µM
Cryptococcus neoformans = conditions: Concentration 20 uM; ASSAY_TEST Inhibition of Fungal Growth; detection method Resazurin; Absorption (OD600-OD570); plate type 384well; NBS; CORNING #3640

| Compound | Inhibition (Klebsiella pneumoniae) [%] | Inhibition (Candida albicans) [%] | Inhibition (Cryptococcus neoformans) [%] |
| --- | --- | --- | --- |
| Cl.O.c1cnc(N2CCN(Cc3ccc4c(c3)OCO4)CC2)nc1 | 3.33 | 3.11 | -7.46 |
| CN1CCCCC1CCN1c2ccccc2Sc2ccc([S+](C)[O-])cc21.O=S(=O)(O)c1ccccc1 (configuration not stated) [MESORIDAZINE BESYLATE] | -1.64 | 4.29 | 2.61 |
| Nc1ccc(S(=O)(=O)c2ccc(N)cc2)cc1 [DAPSONE] | 5.01 | -0.53 | 0.91 |
| CCCCC1=NC2(CCCC2)C(=O)N1Cc1ccc(-c2ccccc2-c2nnn[nH]2)cc1 [IRBESARTAN] | 7.4 | -0.2 | 0.28 |
| CCOC(=O)[C@H](CCc1ccccc1)N[C@@H](C)C(=O)N1[C@H](C(=O)O)C[C@@H]2CCC[C@@H]21 | 20.74 | 1.9 | -1.7 |
| COc1ccc2c(c1)c(CC(=O)O)c(C)n2C(=O)c1ccc(Cl)cc1.O | 8.34 | 3.53 | 1.93 |
| O=C1CCc2ccc(OCCCCN3CCN(c4cccc(Cl)c4Cl)CC3)cc2N1 [ARIPIPRAZOLE] | 2.6 | -0.97 | 6.93 |
| CCCN(CCC)S(=O)(=O)c1ccc(C(=O)O)cc1 [PROBENECID] | 16.52 | – | -7.72 |
| Nc1nc(Cl)nc2c1ncn2[C@H]1C[C@H](O)[C@@H](CO)O1 [CLADRIBINE] | 16.3 | 1.93 | -8.92 |
| CC(=O)OCC(=O)NCCCOc1cccc(CN2CCCCC2)c1.Cl [ROXATIDINE ACETATE HYDROCHLORIDE] | 15.18 | 3.06 | -4.65 |
| CCC(C)(C)/N=C(\NC#N)Nc1cccnc1 | -0.95 | 3.82 | -26.21 |
| COc1ccc(OC)c(C(O)CNC(=O)CN)c1.Cl (configuration not stated) [MIDODRINE HYDROCHLORIDE] | 8.37 | 2.18 | -10.49 |
| Nc1ccc(O)c(C(=O)O)c1 [MESALAMINE] | – | 1.32 | 3.98 |
